RAM network inh – inhibitors of the yeast RAM network, primary screen, dse1pr::URA3 reporter, 5-FOA selection; S. cerevisiae dse1pr::URA3 reporter, 5-FOA growth OD615, 2 d; analog-sensitive cbk1-as2 kinase mutant strain; inhibition, % at 50 µM; 190,000 tested, 1.8% active;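 active means inhibition above a set limit, 3 SD over mean compound inhibition, cut at about 8.4% in these data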;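 further: 0% = DMSO-only wells with no growth and 100% = 10 µM 1-NA-PP1 full growth; inhibition rescues growth on 5-FOA so higher OD means more RAM inhibition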
EP2 mod – EP2 receptor modulators, cAMP readout, primary screen, cell-based, HTRF cAMP, PGE2 stimulation; Prostaglandin E2 receptor EP2 subtype (Homo sapiens), P43116; EP2-expressing cells, cAMP HTRF FRET, PGE2 co-stimulation; induction, % at 25 µM; 260,000 tested, 0.83% active; AID 940, 2007;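 active means compounds whose cAMP rise, as percent of the full-agonist control response, exceeds 60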;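 further: rat C6 glioma line stably carrying human EP2 under a CMV promoter; the protocol text gives 20 µM as final concentration; 100% = response of wells given 1 µM PGE2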
NR1D1 modulator – modulators of Rev-erb alpha DNA binding, primary screen, biochemical, FITC-DNA, fluorescence polarization, uHTS; Nuclear receptor subfamily 1 group D member 1 (Homo sapiens), P20393; Rev-erbα–FITC-DNA binding, 90 min; activity, % at 10 µM; 370,000 tested, 0.79% active; AID 1259318, 2017;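 active means activity above about 14%, limit read from the data; passing the limit was not always enough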;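 further: 0% = DMSO wells with 35 nM protein and 100% = DMSO wells with 750 nM protein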
Target sequence (P20393 whole entry, looked up): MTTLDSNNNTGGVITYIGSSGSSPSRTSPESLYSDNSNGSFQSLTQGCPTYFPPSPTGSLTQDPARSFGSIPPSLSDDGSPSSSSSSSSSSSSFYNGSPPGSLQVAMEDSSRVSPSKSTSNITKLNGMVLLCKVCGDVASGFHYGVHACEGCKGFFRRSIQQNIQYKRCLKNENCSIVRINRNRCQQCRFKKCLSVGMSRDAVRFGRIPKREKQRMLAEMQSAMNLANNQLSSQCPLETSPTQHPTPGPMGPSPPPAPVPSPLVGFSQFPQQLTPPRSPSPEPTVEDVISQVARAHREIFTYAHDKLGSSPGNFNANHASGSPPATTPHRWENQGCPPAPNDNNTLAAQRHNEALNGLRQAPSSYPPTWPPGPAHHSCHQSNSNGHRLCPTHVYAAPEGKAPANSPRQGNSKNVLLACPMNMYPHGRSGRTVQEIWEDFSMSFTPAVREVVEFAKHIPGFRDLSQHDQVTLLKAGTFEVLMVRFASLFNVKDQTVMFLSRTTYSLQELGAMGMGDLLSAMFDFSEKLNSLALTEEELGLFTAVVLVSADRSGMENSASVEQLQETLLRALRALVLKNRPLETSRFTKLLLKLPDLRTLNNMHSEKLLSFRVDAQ
PG9 binder – binders of HIV-1 gp120 antibody PG9, primary screen, biochemical, TR-FRET | HIV-1 gp120 / PG9 antibody interaction | TR-FRET gp120-PG9 antibody binding | inhibition, % at 6.7 µM | 360,000 tested, 0.43% active | AID 624416, 2012; in the data active means inhibition above about 8.5%
SKN-1 block – suppressors of acrylamide-induced Pgst-4::GFP reporter in worms, primary screen, SKN-1 inhibitor project, whole organism, uHTS, GFP/RFP fluorescence ratio, strain VP596. C. elegans VP596 Pgst-4::GFP/RFP ratio, 24 h. inhibition, % at 21.8 µM. 360,000 tested, 0.49% active. AID 624304, 2012;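 active means interference check ratio from 0.5 to 1.5 plus GFP to RFP signal ratio inhibition reaching or exceeding a fixed threshold, cut at about 30% in these data, passing the limit was not always enough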
PGE2 EP2 inh – human EP2 receptor antagonists, primary screen, TR-FRET cAMP, C6 glioma cells; Prostaglandin E2 receptor EP2 subtype (Homo sapiens), P43116; C6 glioma cells expressing human EP2; cells stimulated with saturating PGE2; inhibition, % at 25 µM; 260,000 tested, 0.52% active;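 active means percent inhibition above 40 after rounding to a whole number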;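 further: rat C6 glioma host cells with rolipram phosphodiesterase inhibitor present; the protocol text gives 20 µM as final concentration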
Rev-erbA confirm – modulators of Rev-erb alpha DNA binding, confirmation, biochemical, FITC-DNA, fluorescence polarization, single point. shares compounds with NR1D1 modulator. 90 min. activation, % at 25 µM. 3,000 tested, 61% active. AID 1259319, 2017;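 active means activation at or above a set limit, or at least 3 SD above the negative control mean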;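 further: 0% = 35 nM protein with DMSO and 100% = 750 nM protein high control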
RORg DNA counter – modulation of RORgamma DNA binding, dose response, counter-screen for Rev-erb alpha modulator project, biochemical, fluorescence polarization, FITC-DNA; shares compounds with NR1D1 modulator; purified RORgamma protein-FITC-DNA binding; IC50, µM; 910 tested, 8% active; AID 1259320, 2017;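 active means Compounds whose fitted half-maximal concentration for disrupting protein-DNA binding is below 10 micromolar; the record names Rev-erb in its text, so the target is in doubt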
Numbers without * were called inactive; i = inactive; . = no result shown; ! = not confirmed by another sample. In the library only some 2.9% were active in any assay of this set; here they are far more common.

SMILES	RAM network inh	EP2 mod	NR1D1 modulator	PG9 binder	SKN-1 block	PGE2 EP2 inh	Rev-erbA confirm	others
COC(=O)C1CCN(C(=O)c2cc3c(=O)n4cccc(C)c4nc3n2Cc2ccccc2)CC1	.	46.3	39.5*	-3.4	17.3	12.7	23.4*
Cc1c(NC(=O)c2ccc3c(c2)OCO3)cccc1-c1nc2ccccc2s1	1.5	-11.3	13.0	2.0	7.4	5.5	.
Nc1c(C(=O)Nc2ccccc2)sc2nc3c(c(-c4ccco4)c12)CCCC3	3.2	16.4	0.3	-0.4	10.5	10.2	.
CC1CCCC(C)N1C(=O)CSc1nnc(NC(=O)c2ccc(F)cc2)s1 (stereo not drawn)	.	-5.6	.	.	.	26.8	.
Cc1ccc2c(C(=O)CSc3ccccc3)c(C)[nH]c2c1	4.3	2.5	30.3*	-5.3	13.6	5.0	28.2*
CC(=O)Nc1ccc(-c2ccnc(-c3ccc(NC(C)=O)cc3)n2)cc1	3.0	-32.4	20.1*	7.5	-2.7	17.4	3.8
COc1ccccc1NC(=O)c1sc2nc(Cc3ccccc3)cc(C(F)(F)F)c2c1N	2.0	11.4	44.5*	.	-1.6	10.8	62.8*	RORg DNA counter=>40
O=C(/C=C\Nc1ccc2c(c1)OCO2)c1ccccn1	2.4	14.6	28.3*	-1.5	-11.3	18.2	3.7
COc1ccc(C(=O)Nc2cccc(-c3cnc4ccccc4n3)c2)cc1	3.4	-27.6	25.6*	-1.3	-16.4	14.6	13.4
CN1C(=O)c2cc(NC(=O)c3ccccc3)ccc2OC[C@H]2O[C@@H](CC(=O)NCC3CC3)CC[C@@H]21	.	.	33.8*	.	.	.	21.7*
CCN(CC)C(=O)CSc1nc2cc(OC)c(OC)cc2cc1C	.	5.0	.	.	.	10.8	.
O=C(NCc1ccccc1)C1C(c2ccc3c(c2)OCO3)=Nc2ccccc2N1C(=O)c1cccc2ccccc12 (stereo not drawn)	.	.	16.2*	-2.2	0.8	.	6.0
CCOC(=O)c1ccc(NC(=O)C2CC(O)CN2S(=O)(=O)c2ccc(C)cc2)cc1 (stereo not drawn)	.	.	20.9*	1.3	-10.5	.	0.5
CCCSc1nc(N)c(C#N)c(-c2ccc(C)cc2)c1C#N	5.2	38.5	66.4*	7.2	9.0	16.7	32.5*
O=c1ccc2c(-c3ccccc3)c3ccc(O)cc3oc-2c1	.	.	101.9*	-3.1	-19.4	.	99.5*	RORg DNA counter=>40
N#C/C(=C/c1ccc(N2CCCCC2)o1)C(=O)Nc1ccc2ccccc2c1	8.4	-17.4	67.2*	-1.2	31.7	13.7	24.9*
COc1cc(OC)cc(-n2c3nc4ccccc4nc3c3c(=O)n(CC4CCCO4)cnc32)c1 (stereo not drawn)	.	.	299.8*	2.6	.	23.2	142.4*	RORg DNA counter=>40
CC/C(=C(/CC)c1ccc(O)cc1)c1ccc(O)cc1	3.0	-35.5	30.7*!	-0.8	-7.0	19.7	33.6*
CCCN1C(=O)S/C(=C\c2ccc(N3CCOCC3)o2)C1=O	4.0	-7.3	-0.8	-9.4	-6.9	9.8	.
CCCOc1cc(N(CC)CC)ccc1/C=C(/C#N)c1nc2ccc(C)cc2[nH]1	4.3	18.8	31.8*	-0.7	29.3	6.4	40.8*
O=C1CSC(c2ccccc2)N1Nc1nc(N2CCOCC2)nc(N2CCOCC2)n1 (stereo not drawn)	1.7	-15.5	21.8*	-1.5	-1.3	13.4	5.2
Cc1ccc(NC(=O)c2cc(-n3cnnc3)ccc2Cl)cc1	2.7	24.6	4.7	-0.7	-17.8	7.5	.
O=C(Nc1ccc(-c2nc3cc(Cl)ccc3c(=O)o2)cc1)c1ccco1	1.3	-9.2	27.3*	-0.3	4.8	9.2	0.3
CC(C)(C)C1=NN(CC(=O)NCCn2cccn2)C(=O)c2cc3sccc3n2C1	.	18.9	.	.	.	5.9	.
COc1ccc2nc(NC(=O)CSc3nnc4c(C)cc5ccc(OC)cc5n34)sc2c1	.	-4.3	.	.	.	22.2	.
SMILES	RAM network inh	EP2 mod	NR1D1 modulator	PG9 binder	SKN-1 block	PGE2 EP2 inh	Rev-erbA confirm	others
O=C(Nc1cccc(F)c1)c1ccc2c(c1)OCO2	-0.5	-18.8	0.6	-1.4	0.7	10.0	.
Cc1nc(NCCCO)c(C#N)c(C)c1[N+](=O)[O-]	.	-37.7	.	.	.	9.5	.
O=C(c1cc2c(s1)CCC2)N1CCC(c2ccncc2)CC1	.	-68.7	.	.	.	.	.
O=C(CSc1nc(-c2ccco2)cc(C(F)(F)F)n1)N1CCCc2ccccc21	3.1	24.1	24.7*	-0.4	-7.6	9.8	14.1
Nc1ncc2c(n1)-c1cc(Cl)ccc1SC2	2.2	-17.2	34.3*	1.6	-2.6	8.7	-1.5
NC1=NC(=Nc2ccc(Cl)cc2)c2ccccc21	1.1	19.5	0.5	0.6	16.1	9.6	.
CN(C)c1nc2c(c(=O)n(C)c(=O)n2C)n1Cc1ccccc1Cl	.	20.1	.	.	.	8.2	.
CC(C)OC(=O)c1cc2ccccc2[nH]1	1.7	-10.9	-3.2	0.9	-1.5	6.7	.
Nc1ccccc1N=c1ssnc1Cl	0.1	-13.2	-2.1	0.8	4.8	8.2	.
CC1CCCN(c2ccc([N+](=O)[O-])s2)C1 (stereo not drawn)	2.4	2.4	30.8*	-4.5	25.1	3.8	15.4
Cc1cc(C(F)(F)F)n(-c2nc(C(=O)NN)cs2)n1	1.4	-19.3	1.1	1.4	-10.3	8.4	.
COc1ccc2nc(-c3ccccc3)cc(C(=O)OCC(=O)NC3CC3)c2c1	.	.	18.2*	0.3	-3.4	.	2.4
c1ccc2sc(SCSc3nc4ccccc4s3)nc2c1	.	-11.0	4.8	-2.6	8.2	6.0	.
CCOc1ccccc1NC(=O)c1sc2nc(C)nc(N3CCOCC3)c2c1C	.	.	40.8*	-0.5	-0.2	.	7.0
CC(=O)N1CCc2cc(N=NC3=C(O)CC(C)(C)CC3=O)ccc21	3.5	-6.2	20.0*	-3.0	18.7	6.0	20.2*
c1ccc(-c2noc(-c3ccncc3)n2)nc1	2.7	0.7	-1.9	-1.8	-7.9	12.0	.
COC(=O)c1c(NC(=O)CC2SC(N)=NC2=O)sc2c1CCC(C)C2 (stereo not drawn)	1.0	2.3	-2.5	-1.2	8.1	7.8	.
CC(=O)c1cccc(NC(=O)CCn2c(=O)oc3ccccc32)c1	.	.	-2.8	0.2	-7.6	.	.
CC(C)NC(=O)CSc1nc(-c2cccs2)cc(-c2ccccc2)c1C#N	2.0	13.3	59.6*	0.0	21.9	11.6	46.8*	RORg DNA counter=>40
CC(=O)N1CCN(C(=O)C2(NC(=O)NCc3ccccc3)CCCCC2)CC1	.	-17.1	.	.	.	9.3	.

Source: PubChem BioAssay (several laboratories)
